Activity calls are given as the source filed them. Rule for the calls: active = hit-call score of the fitted dose curve at least 0.9, where 1 is the maximum; inactive = score below 0.9.

Cytochrome P450 3A7 (Homo sapiens), sequence (P24462 whole entry, looked up): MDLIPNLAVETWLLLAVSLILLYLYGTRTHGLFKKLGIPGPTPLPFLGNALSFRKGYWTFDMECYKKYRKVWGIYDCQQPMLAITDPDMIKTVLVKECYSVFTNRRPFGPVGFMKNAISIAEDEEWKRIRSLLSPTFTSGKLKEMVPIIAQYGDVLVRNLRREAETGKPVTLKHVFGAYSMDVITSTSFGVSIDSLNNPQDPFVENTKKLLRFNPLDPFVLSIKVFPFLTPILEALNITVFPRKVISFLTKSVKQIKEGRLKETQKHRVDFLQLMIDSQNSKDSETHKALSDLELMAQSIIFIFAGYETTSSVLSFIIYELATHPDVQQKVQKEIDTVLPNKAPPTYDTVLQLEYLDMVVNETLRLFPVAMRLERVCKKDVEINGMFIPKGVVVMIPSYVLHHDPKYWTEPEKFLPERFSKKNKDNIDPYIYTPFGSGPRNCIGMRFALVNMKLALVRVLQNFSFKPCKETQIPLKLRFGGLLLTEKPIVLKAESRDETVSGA

Read-out in the assay: Cytochrome P450 3A7 (Homo sapiens) (UniProt P24462)
Description: LTEA_HepaRG_CYP3A7: Life Technologies and Expression Analysis (LTEA) Assay for CYP3A7 using HepaRG (AID 2283492). The conditions noted are these: mRNA level, 48 h; actives raise or lower the signal. As to the method: LTEA_HepaRG is a cell based, multiplexed-readout assay that uses HepaRG, a human liver cell line, with measurements taken at 48 hours after chemical dosing on a 96-well plate.LTEA_HepaRG_CYP3A7 is one of 102 assay component(s) measured in the LTEA HepaRG cell culture assay. It is a marker of NR mediated metabolism/Undifferentiated hepatocyte.Data from the assay component LTEA_HepaRG_CYP3A7 was analyzed into 1 endpoint. This assay endpoint, LTEA_HepaRG_CYP3A7, was analyzed with bidirectional fitting relative to DMSO as the negative control and baseline of activity. Using a type of inducible reporter, measures of mRNA induction for gain or loss-of-signal activity can be used to understand regulation of transcription factor activity. To generalize the intended target to other relatable targets, this assay endpoint is annotated to the cyp intended target family, where the subfamily is xenobiotic metabolism.
A total of 1060 chemcials from the ToxCast library were tested in eight-point concentration-response experiments. Cell culture and cytotoxicity assays were conducted at Thermo Fisher Scientific's Custom Services facility (Madison, WI). A single lot of human HepaRG cells (Thermo Fisher Scientific, Frederick, MD) was used for the cell culture experiments. 96-well format collagen type I coated plates of human HepaRG cells were prepared using established methods. Briefly, cryopreserved HepaRG cells were thawed, plated at a density of approximately 100,000 cells/well in HepaRG Thaw, Plate, and General Purpose media (HPRG770, Thermo Fisher Scientific), and incubated for 48 hours. 0.5% DMSO was selected as vehicle control to balance the requisite need of DMSO in HepaRG cultures to maintain differentiation (for example, baseline metabolism, proportions of hepatocytes vs. cholangiocytes), while enabling further hepatic receptor pathway activation (for example, PXR and CAR) in response to chemical exposure. 48 hours after plating, the culture medium was replaced with HepaRG Serum-Free Incudtion Media. Cells were exposed to each test chemical in duplicate and maintained in CO2 incubators for another 48 hours. Chemical plates were thawed to room temperature and 200x concentrations of treatment groups were prepared. 8-point conentration-reponse curves were made with the highest exposure at 100 uM, followed by half-log dilutions, all in 0.5% DMSO. Each test plate contained variouse controls, induction positive controls (1mM phenobarbital), cytotoxicity positive controls ([…] aflatoxin B1), vehicle controls (0.5% DMSO), and total lysis controls (0.5% DMSO). Cell morphology images were taken using an Essen IncuCyte FLR automated microscope, with six 96-well plates imaged in about 24 minutes. Images were captured and exported and JPEG files. Spent culture media was transfered to black-well plates for the LDH assay, and remaining media was sorted at -80 C for later use. Cells were treated with RLT buffer and frozen until shipped for gene expression analysis. Total RNA was isolated from the cell suspension in 75 uL of Buffer RLT (Qiagen, Germantown, MD 20874) by Quintiles/Expression Analysis (Durham, NC) using a custom isolation procedure. Total RNA from each plate well was transferred to a preamplification plate. Fluidigm's 96.96 Dynamic ArrayTM (Fluidigm, Amsterdam, the Netherlands) technology was used for gene expression analyses by quantitative reverse transcription polymerase chain reaction (qRT-PCR, performed by Quintiles/Expression Analysis, Durham, NC)89. Standard TaqManTM Assays (Applied Biosystems/ThermoFisher Scientific, Foster City, CA) were used to assess the expression of 93 genes selected based on their selectivity and sensitivity to important hepatic receptors known to be modulated by environmental chemicals; importance in human hepatocyte functionality; and hepatotoxicity. […]
For the compound `O=C1NS(=O)(=O)c2ccccc21`, the call was inactive.

On to `CC(=O)Nc1ccc(O)cc1`, for which the result was inactive.

Take `OCC(CO)(CBr)CBr`: the compound was called inactive.

In the case of `CN(Cc1cnc2nc(N)nc(N)c2n1)c1ccc(C(=O)N[C@@H](CCC(=O)O)C(=O)O)cc1`, the compound was called inactive.

On to `CCCCC=O`, for which the call was inactive.

The AC50 is the midpoint of the concentration-response curve, whichever way the signal moves. As for `O=C(CCCN1CCC(O)(c2ccc(Cl)cc2)CC1)c1ccc(F)cc1`, the concentration at half-maximal activity (AC50) was 75.8 µM (active).

Take `CCC(C)c1ccccc1O` (stereo not given): the compound was called inactive.

Consider `Cc1[nH]nc2c1N=C(c1ccccc1Cl)c1cc([N+](=O)[O-])ccc1N2`, for which the AC50 is 2.83 µM (active).

With `CCCCCCCCCCCCCCC`, the AC50 was 14.9 µM (active).

With `CCCCC(CC)C(=O)O` (stereo not given), the outcome was inactive.

Source of the values: PubChem BioAssay (EPA / NIEHS).
